The results in this text go back to PubChem BioAssay AID1159577 (Broad Institute, 2015).

The campaign covered roughly 1,300 compounds. About 240 (18%) were called active. Roughly 8% stayed inconclusive and do not appear here. How the calls were made is not given here. Only a sample is shown. Measured potencies and affinities stand elsewhere.

The nature of the assay: toxicity to human hepatoma HepG2 cells – cell-based, cherry-picked samples, cytotoxicity control, dose response (AID 1159577).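 Further: 0% = neutral control wells and -100% = positive control wells.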 The note with it: HepG2 cytotoxicity counterscreen, plate reader; series mostly up to 19.5 µM; activity change, negative = cytotoxicity: at the top concentration. For orientation: A counterscreen serves to expose hits that act by an unwanted route or on another target.
As for `O=S(=O)(c1ccccc1)N1C[C@@H]2N[C@H](C1)C2c1ccc(-c2ccc(F)cc2)cc1` (some centres undefined), the “activity change, negative = cytotoxicity” value was -31.9% (inactive). Take `CC=Cc1ccc2n(c1=O)C[C@@H]1[C@@H](CO)[C@H](C(=O)N3CCC(Cc4ccccc4)CC3)N(CCC)[C@H]21` (mixture of isomers): the “activity change, negative = cytotoxicity” value was -14.5% (inactive). For the compound `C[C@H]1CN([C@@H](C)CO)C(=O)c2cc(NC(=O)Nc3cccc4ccccc34)ccc2O[C@@H]1CN(C)Cc1ccc(Oc2ccccc2)cc1`, the “activity change, negative = cytotoxicity” value is -10.6% [at 21 µM] (inactive). As for `C[C@H](CO)N1C[C@H](C)[C@@H](CN(C)Cc2ccc(Oc3ccccc3)cc2)Oc2ccc(NS(=O)(=O)c3cn(C)cn3)cc2CC1=O`, the figure is 8.5% (inactive); as for `C[C@H](CO)N1C[C@H](C)[C@H](CN(C)Cc2ccc(Oc3ccccc3)cc2)Oc2ccc(NS(=O)(=O)c3ccc(Cl)cc3)cc2CC1=O`, -10.2% [at 21 µM] (inactive); as for `C[C@@H]1CN([C@H](C)CO)C(=O)c2cc(NC(=O)Nc3ccc(C(F)(F)F)cc3)ccc2O[C@H]1CN(C)C(=O)Nc1cccc2ccccc12`, 10.9% (inactive).

Regarding `C[C@H](CO)N1C[C@H](C)[C@@H](CN(C)C(=O)Nc2cccc3ccccc23)Oc2ccc(NC(=O)Nc3cccc4ccccc34)cc2CC1=O`, the “activity change, negative = cytotoxicity” value was 27.7% (inactive).

As for `CO[C@H]1CN(C)C(=O)c2cc(NC(=O)C3CC3)ccc2OC[C@@H](C)N(Cc2cc(F)ccc2F)C[C@H]1C`, the “activity change, negative = cytotoxicity” value is 30.6% (inactive). The value for `O=S(=O)(c1ccccc1)N1CC[C@@H]2[C@H](CO)Nc3ccc(C#CC4CCCCC4)cc3[C@@H]21` was -12.5% [at 23.5 µM] (inactive); that for `COc1ccc2c3c(n(C)c2c1)[C@@H](CO)N(C(=O)C1CCC1)CC31CN(C(=O)Nc2cccc(F)c2)C1` was -35.6% (inactive). As for `COc1cccc(-c2ccc3c(c2)[C@H]2[C@H](CCN2C(=O)C2CCCC2)[C@@H](CO)N3)c1`, the figure is -10.3% (inactive); as for `COCC#Cc1ccc([C@@H]2[C@H](CO)N3CCCCN(S(=O)(=O)c4ccc(OC)cc4)C[C@@H]23)cc1`, 2.6% (inactive); as for `CCC(=O)N1CC2(C1)CN(Cc1cc(F)ccc1F)[C@@H](CO)c1[nH]c3cc(OC)ccc3c12`, -3.61% (inactive). Consider `OC[C@@H]1CC[C@@H]2O[C@H](CCc3ccc(-c4ccc(F)cc4)cc3)[C@H](n3cc(C4CC4)nn3)C[C@@H]2O1`, for which the “activity change, negative = cytotoxicity” value was -5.35% (inactive).

Take `CC(C)(C)[S@](=O)N1Cc2cc(C(=O)NCCN3CCCC3)nc(-c3cccc(-c4ccc(C#N)cc4)c3)c2[C@@H]1CCO`: the “activity change, negative = cytotoxicity” value is -4.11% [at 21 µM] (inactive). Consider `C/C=C/c1ccc([C@H]2[C@@H](CO)N(C(=O)CC)[C@@H]2CNCC2CCCCC2)cc1`, for which the “activity change, negative = cytotoxicity” value was -6.29% [at 21 µM] (inactive).

For the compound `C/C=C/c1ccccc1[C@@H]1[C@@H](CO)N(S(=O)(=O)c2cccc(F)c2)[C@H]1C#N`, the “activity change, negative = cytotoxicity” value was -0.51% [at 21 µM] (inactive). The value for `C/C=C/c1ccc([C@H]2[C@@H](C#N)N(C(=O)NC3CCCC3)[C@@H]2CO)cc1` was -18.6% [at 21 µM] (inactive); that for `C/C=C/c1ccc([C@H]2[C@@H](CO)N(CC3CCCCC3)[C@@H]2CNC(C)C)cc1` was -4.8% [at 21 µM] (inactive); that for `C/C=C/c1ccc([C@H]2[C@@H](CO)N(CC3CCCC3)[C@@H]2CNC(=O)NC(C)C)cc1` was 7.86% [at 21 µM] (inactive).

For `CCc1csc(N2[C@H](C#N)[C@H](c3ccccc3-c3ccc(F)cc3)[C@H]2CO)n1`, the “activity change, negative = cytotoxicity” value was -13.9% (inactive). The value for `C[C@@H]1CN([C@@H](C)CO)C(=O)c2cccc(NC(=O)Nc3ccccc3)c2O[C@@H]1CN(C)C(=O)Nc1ccc(F)cc1` was 11.6% (inactive); that for `COc1ccc2c3c(n(C)c2c1)[C@@H](CO)N(C(=O)c1ccc(F)cc1)CC31CN(CC2CCOCC2)C1` was -6.16% (inactive).

Consider `CCCN1C[C@@H](C)[C@H](OC)CN(C)C(=O)c2ccc(NC(=O)c3cccc(F)c3)cc2OC[C@H]1C`, for which the “activity change, negative = cytotoxicity” value was 9.31% (inactive). With `COc1ccc2c3c(n(C)c2c1)[C@H](CO)N(Cc1ccccc1F)CC31CCN(CC2CC2)CC1`, the “activity change, negative = cytotoxicity” value was -24.4% (inactive). As for `COc1ccc2c3c(n(C)c2c1)[C@@H](CO)N(Cc1ccc(Cl)cc1)CC31CCN(CC2CC2)CC1`, the figure is -10.4% (inactive). The value for `COc1ccc2c3c(n(C)c2c1)[C@@H](CO)N(C(=O)c1ccccc1)CC31CCN(C(=O)c2ccccc2)CC1` was 6.24% (inactive); that for `COc1ccc2c3c(n(C)c2c1)[C@@H](CO)N(Cc1ccccc1F)CC31CCN(CC2CC2)CC1` was -22.2% (inactive). On to `COc1ccc2c3c(n(C)c2c1)[C@H](CO)N(C(=O)c1ccccc1)CC31CCN(C(=O)c2ccccc2)CC1`, for which the “activity change, negative = cytotoxicity” value is 28.5% (inactive). As for `CCC(=O)N1CCC2(CC1)CN(Cc1cccc(Cl)c1)[C@H](CO)c1c2c2ccc(OC)cc2n1C`, the figure is -4.12% (inactive). With `COc1ccc2c3c(n(C)c2c1)[C@@H](CO)N(CC1CCCCC1)CC31CCN(Cc2nccs2)CC1`, the “activity change, negative = cytotoxicity” value is 9.04% (inactive). Regarding `COc1ccc2c3c(n(C)c2c1)[C@H](CO)N(Cc1ccncc1)CC31CCN(C(=O)Cc2ccncc2)CC1`, the “activity change, negative = cytotoxicity” value was 9.18% [at 18 µM] (inactive). The value for `COc1ccc(-c2ccccc2[C@H]2[C@@H](CO)N(C(=O)C3CCOCC3)[C@H]2C#N)cc1` was 10.6% (inactive). The value for `COc1ccc2c3c(n(C)c2c1)[C@H](CO)N(Cc1cccnc1)CC31CN(C(=O)NC(C)C)C1` was -0.752% (inactive).

On to `CC(C)(C)[S@](=O)N1Cc2cc(C(=O)NCCN3CCCCC3)nc(-c3cccc(-c4cccc(C#N)c4)c3)c2[C@@H]1CCO`, for which the “activity change, negative = cytotoxicity” value was 2.26% (inactive). As for `C[C@@H]1CN([C@@H](C)CO)S(=O)(=O)c2ccc(C#Cc3ccncc3)cc2O[C@H]1CN(C)S(=O)(=O)c1ccc(F)cc1`, the figure is -11% (inactive); as for `OC[C@H]1CC[C@@H]2O[C@H](CCc3ccc(C#CCc4ccccc4)cc3)[C@@H](n3cc(-c4ccccc4)nn3)C[C@@H]2O1`, 12.9% (inactive); as for `O=C(C1CCCC1)N1CC[C@@H]2[C@H]1c1cc(C3=CCCCC3)ccc1N[C@@H]2CO`, 6.34% (inactive). The value for `Cc1ccc(S(=O)(=O)N(C)C[C@@H]2OCc3ccccc3-c3c(n(C)c4ccccc34)C(=O)N([C@@H](C)CO)C[C@@H]2C)cc1` was -18.7% (inactive). Regarding `CCCc1cn([C@H]2C[C@@H]3O[C@@H](CO)CC[C@@H]3O[C@@H]2CCc2ccc(-c3ccc(OC)cc3)cc2)nn1`, the “activity change, negative = cytotoxicity” value was 3.71% (inactive). `CCCc1cn([C@H]2C[C@@H]3O[C@H](CO)CC[C@@H]3O[C@@H]2CCc2ccc(-c3ccc(OC)cc3)cc2)nn1`: the “activity change, negative = cytotoxicity” value is 15.6% (inactive). Consider `COc1ccc(S(=O)(=O)N[C@@H]2CC[C@H](CCn3cc(-c4ccccc4F)nn3)O[C@@H]2CO)cc1`, for which the “activity change, negative = cytotoxicity” value was -8.13% (inactive). As for `COc1cccc(-c2cn(CC[C@@H]3CC[C@H](NS(=O)(=O)c4ccccc4Cl)[C@H](CO)O3)nn2)c1`, the figure is -6.11% (inactive). With `CCC(=O)N1C[C@H](C)[C@H](OC)CN(C)C(=O)c2cc(NC(=O)Nc3cccc(F)c3)ccc2OC[C@@H]1C`, the “activity change, negative = cytotoxicity” value is 22.1% (inactive).
